Shown are actives, neighbours in structure and some others; about 1.5% of the full set was active somewhere.
PGK inhibitor – inhibitors of T. brucei phosphoglycerate kinase; AID 602233; PGK/GAPDH coupled, Kinase-Glo luminescence, 60 min; 380,000 tested, 0.043% active; Potency, µM (top dose mostly 57.5 µM), for the others: at the highest dose activity change, negative = inhibition, actives largely listed as inhibitors; P07378; further: potency means the concentration at half of the fitted maximal effect; on the % scale 0 is the no-effect control and ±100 the full control effect; nearly all actives have a fitted effect of over 60% in size
Target sequence (P07378 whole entry, looked up): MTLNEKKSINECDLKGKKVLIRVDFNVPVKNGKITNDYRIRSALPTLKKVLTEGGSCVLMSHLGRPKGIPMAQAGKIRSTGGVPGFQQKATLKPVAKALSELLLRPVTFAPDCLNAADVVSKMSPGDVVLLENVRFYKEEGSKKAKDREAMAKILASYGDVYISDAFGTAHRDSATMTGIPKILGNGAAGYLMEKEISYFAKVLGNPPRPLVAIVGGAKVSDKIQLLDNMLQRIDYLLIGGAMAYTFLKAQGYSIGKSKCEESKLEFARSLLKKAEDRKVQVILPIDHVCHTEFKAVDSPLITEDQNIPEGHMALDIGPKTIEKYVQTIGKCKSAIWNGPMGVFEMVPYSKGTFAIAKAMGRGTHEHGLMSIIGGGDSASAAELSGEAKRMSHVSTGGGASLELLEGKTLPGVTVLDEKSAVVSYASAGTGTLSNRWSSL
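Luminescent ATP detection (Kinase-Glo Plus) follows a 60-minute room-temperature incubation, with wells lacking PGK as controls. Buffer: 100 mM TEA (pH 7.6), 5 mM MgCl2, 0.01% Tween-20. Coupling enzyme GAPDH (100 nM final) supplies unstable 1,3-BPG in-well.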
FEN1 inh – blocks human flap endonuclease 1; Recombinant FEN1 flap cleavage, fluorescence, 15 min; Potency, µM (doses to about 114 µM), without a hit: at the top dose activity change, negative = inhibition, actives largely listed as inhibitors; 390,000 tested, 0.35% active; further: potency means the concentration at half of the fitted maximal effect; on the % scale 0 is the no-effect control and ±100 the full control effect; nearly all actives have a fitted effect of over 65% in size
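Quantitative HTS format: each compound was titrated, incubated with 10 nM nuclease for 15 min at room temperature, then challenged with flap substrate at 50 nM final. Signal change over 15 min gave concentration–effect curves.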
WRN helicase inh-1 – WRN helicase (human) inhibition; Q14191; WRN helicase unwinding, fluorescent forked duplex, kinetic; Potency, µM (doses to about 114 µM), inactives show at the top dose activity change, negative = inhibition, most hits filed as inhibitors; 360,000 tested, 0.46% active; AID 651768; further: potency means the concentration at half of the fitted maximal effect; on the % scale 0 is the no-effect control and ±100 the full control effect; nearly all actives have a fitted effect of over 55% in size
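WRN at 20 nM final preincubated with compound 15 min at room temperature; reaction started with 100 nM fluorophore/quencher forked duplex oligonucleotide and 2 mM ATP final. Unwinding followed kinetically by red fluorescence (ex 525, em 598 nm).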
PI5P4Ka inh – blocks human PI5P4K alpha kinase activity | max response, % | 330,000 tested, 1.2% active | PI5P4Kalpha enzyme, ADP-Glo luminescence, 60 min; stronger effect = lower value | P48426; active means max response of -50% or lower; inconclusive means between -30% and -50%; inactive means -30% or higher; further: value at the top dose of about 77 µM; on the % scale 0 is the no-effect control and ±100 the full control effect
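ADP-Glo luminescence end-point read after a 60 min room-temperature kinase reaction of PI5P4Kalpha plus substrate, initiated with ATP at 5 microM final. Buffer: 0.038 M HEPES pH 7.4, EGTA, 0.1% CHAPS, 5% DMSO.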
Tb PFK block – inhibitors of T. brucei phosphofructokinase; O15648; T. brucei PFK, ADP-Glo luminescence; Potency, µM (titrated, usually from 57.5 µM), inactives show at the highest dose activity, negative = inhibition, actives largely listed as inhibitors; 330,000 tested, 0.17% active; AID 485367;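 further: potency means the concentration at half of the fitted maximal effect; 0% = uninhibited 1x PFK enzyme wells and -100% = no-enzyme wells; nearly all actives have a fitted effect of over 60% in size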
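In TEA buffer at pH 8.0 with 5 mM MgCl2, enzyme (1.25 nM) converted F6P (0.5 mM) and ATP (0.1 mM) for 45 min at room temperature. ADP product was read by luciferase luminescence.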
TDP1 block – inhibitors of human tyrosyl-DNA phosphodiesterase TDP1; recombinant TDP1, AlphaScreen DNA substrate cleavage; 350,000 tested, 0.28% active; Potency, µM (top dose mostly 130 µM), for the others: top-dose activity change, negative = inhibition, usual class: inhibitors; Q9NUW8; further: potency means the concentration at half of the fitted maximal effect; on the % scale 0 is the no-effect control and ±100 the full control effect; nearly all actives have a fitted effect of over 40% in size
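AlphaScreen read-out: signal falls as enzyme removes the 3' tyrosine-FITC from a 5'-biotinylated DNA oligo (15 nM, 5 min, RT). Enzyme was E. coli-made recombinant Tdp1 at 1 nM, exposed to compound for 15 min beforehand; beads 10 ug/ml, 10 min.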
WRN helicase inh-2 – WRN helicase inhibition, cherry-pick retest; Potency, µM (doses to about 57.1 µM), for the others: at the top dose activity, negative = inhibition, usual class: inhibitors; shares compounds with WRN helicase inh-1; 610 tested, 63% active; WRN helicase DNA unwinding, fluorescence kinetic; further: potency means the concentration at half of the fitted maximal effect; nearly all actives have a fitted effect of over 65% in size
TO DNA binding – counter-screen for WRN helicase inhibitors: DNA binding. shares compounds with WRN helicase inh-1. thiazole orange DNA binding displacement, fluorescence. Potency, µM (series often up to 57.1 µM), for the others: at the top dose activity change, negative = inhibition, most hits filed as inhibitors. 610 tested, 10% active. AID 720499;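 further: drop in dye fluorescence marks compound binding to DNA; potency means the concentration at half of the fitted maximal effect; on the % scale 0 is the no-effect control and ±100 the full control effect; nearly all actives have a fitted effect of over 60% in size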
BLM counter – BLM helicase inhibition, WRN selectivity check; 610 tested, 60% active; shares compounds with WRN helicase inh-1; AID 720503; Recombinant BLM helicase DNA unwinding, red fluorescence; Potency, µM (doses to about 57.1 µM), inactives show at the highest dose activity change, negative = inhibition, usual class: inhibitors; further: potency means the concentration at half of the fitted maximal effect; nearly all actives have a fitted effect of over 60% in size
ADP-Glo counter – ADP-Glo luciferase interference, PI5P4K counter-screen | ADP-Glo detection counter-screen, luciferase luminescence, no enzyme | Potency, µM (highest dose often 76.9 µM), for inactives: at the top dose activity change, negative = inhibition, most hits filed as inhibitors | 1,100 tested, under 10 active | shares compounds with PI5P4Ka inh
* marks the source's active call; other numbers are inactive results; ? = inconclusive; nt = no result given; [ ] = another dose, or the depositor's remark. Unless noted, the call rests on the fitted dose curve; in most records, active means well fitted curve in the direction sought with a large enough effect; inconclusive means small, poorly fitted or top-dose-only effect, or another doubt; inactive means no such curve, though single readings can be large; an effect the other way counts as inactive or inconclusive.

SMILES	PGK inhibitor	FEN1 inh	WRN helicase inh-1	PI5P4Ka inh	Tb PFK block	TDP1 block	WRN helicase inh-2	TO DNA binding	BLM counter	ADP-Glo counter
CCCNC(=O)N1[C@H]2CC[C@@H]1C(C(=O)OC)=C(c1ccc(OC)c(OC)c1)C2	-9%	5%	0%	-85*	0%	0%	nt	nt	nt	-5%
COc1ccc(/C=C/C(=O)NC(=S)N2C[C@H]3C[C@H](C2)c2cccc(=O)n2C3)cc1	-4%	-1%	-2%	6	4%	nt	nt	nt	nt	nt
O=[N+]([O-])c1ccccc1-c1ccccc1	nt	nt	nt	nt	nt	17%	nt	nt	nt	nt
CC(C)Br	nt	nt	nt	nt	nt	11%	nt	nt	nt	nt
CCCCCn1c(=O)c(C(=O)Nc2ccccc2S(N)(=O)=O)c(O)c2ccccc21	-4%	-16%	-15%	-53*	1%	-3%	nt	nt	nt	0%
O=[N+]([O-])c1ccc(OP(=O)(O)Oc2ccc([N+](=O)[O-])cc2)cc1	-1%	-5%	-6%	0	nt	nt	nt	nt	nt	nt
CN1C(=O)/C(=C/C=C/c2ccco2)C(=O)NC1=S	28µM*	20µM*	35µM*	-90*	?	nt	15µM*	31%	8.6µM*	nt
CCCCCCCCCCCCCC(=O)O[C@@H]1[C@@H](C)[C@@]2(O)[C@H](C=C(CO)C[C@]3(O)C(=O)C(C)=C[C@@H]23)[C@@H]2C(C)(C)C12OC(C)=O (some centres undefined)	nt	nt	nt	nt	nt	16%	nt	nt	nt	nt
O=C1CC=C2C3CC4N(CCC45c4cc(O)c(O)cc4N1C25)CC3=CCBr (centres undefined)	?	?	28µM*	-70*	nt	nt	19µM*	-4%	5.4µM*	nt
C[C@@H]1CC[C@H]2[C@H](C)[C@H]3CC[C@@]4(O)[C@@H]5CC(=O)[C@H]6CC(=O)CC[C@]6(C)[C@H]5C[C@H]4[C@@H]3CN2C1	nt	nt	nt	nt	nt	6%	nt	nt	nt	nt
Cn1cccc1/C=C1\C(=O)NC(=O)N(Cc2ccco2)C1=O	?	?	40µM*	-80*	-15%	18µM*	19µM*	-8%	8.6µM*	nt
